{"source": "PubChem BioAssay (NCATS)", "note": "Records with an inconclusive call do not appear. Calls of active or inactive are those of the source. The call rests on the fitted dose curve; in most records, active means well fitted cell-killing curve with a large enough effect; inconclusive means small, poorly fitted or top-dose-only effect; inactive means no such curve, though single readings can be large or run the other way."}
{"test": "qHTS of pediatric cancer cell lines to identify multiple opportunities for drug repurposing: Primary screen for Rh30 cells (AID 1347107); further: nearly all actives have a fitted effect of over 75% in size", "details": "Rh30 rhabdomyosarcoma viability, CellTiter-Glo luminescence, 48 h; series mostly up to 46 µM", "description": "Drug repurposing or repositioning has been offered as a strategy for drug development in oncology programs. This approach has special potential for childhood cancers and other rare or orphan diseases, where the expected return on new drug development has been a disincentive to pharmaceuticals.\nIn this project we exploit the poly-pharmacology of drugs to discover new indications via phenotypic screening of a panel of 19 well-characterized cell lines derived from solid tumors seen in children and adolescents. The goal is to identify approved drugs with previously unrecognized anticancer properties that has the potential to reveal new mechanisms and biological processes involved in carcinogenesis or drug resistance. We employed a titration-based paradigm (quantitative high-throughput screening or qHTS), where all compounds were tested at multiple concentrations for their effect on cell viability. Concentration-response curves (CRCs) were derived directly from the primary screen, and both potency and efficacy values were used to identify compounds with robust bioactivity profiles. We screened the NIH Chemical Genomics Center (NCGC) Pharmaceutical Collection (NPC) and Mechanism Interrogation Plate (MIPE) small molecule collections of approved and investigational compounds against these cell lines; and measured metabolically active cells after 48 hours of compound treatment as a proxy for cell viability.\nAssay Submitter: Nathalia J. Martinez, National Center for Advancing Translational Sciences, National Institutes of Health, Rockville, MD, USA; email: natalia.martinez@nih.gov\n[1] Shen, M et al. Quantitative high-throughput phenotypic screening of pediatric cancer cell lines identifies multiple opportunities for drug repurposing. Oncotarget 2017 Dec 19;9(4):4758-4772. PMID 29435139.\nThe cells were obtained from University of North Carolina (UNC), Pediatric Preclinical Testing Program (PPT), and Coriell Institute (CI).\nqHTS cell viability assay:\nCells were assayed in growth media at a density of 500-1,000 cells/well. Five microliters of cells were dispensed into 1,536-well, white, solid-bottom, TC-treated plates (Greiner Bio One) using a multidrop dispenser and incubated at 37 degrees C, 5% CO2, under a humidified atmosphere for 5 hours. Twenty-three nanoliters of compounds and controls (neutral control DMSO or positive control bortezomib at final concentration of 2.3 µM) were subsequently transferred by Kalypsys pintool. For primary screens, the MIPE collection was tested at 11-point dilutions (final concentrations range from 0.78 nM to 46 µM) and the NPC collection at 8-point dilutions (final concentrations range from 0.59 nM to 46 µM). Compounds tested in follow-up screens were assayed at 11-point dilutions. Cells were incubated for 48 hours, followed by addition of 3 µL of CellTiter-Glo (Promega). After a 15 min incubation at room temperature, samples were analyzed for luminescence intensity using a ViewLux High-throughput CCD imager equipped with clear filters."}
{"molecule": "CC1(C)[C@@H](OC(=O)CCC(=O)O)CC[C@]2(C)[C@H]3C(=O)C=C4[C@@H]5C[C@@](C)(C(=O)O)CC[C@]5(C)CC[C@@]4(C)[C@]3(C)CC[C@@H]12", "outcome": "inactive"}
{"molecule": "CCCCCCCCCCCCCCCCCCO", "outcome": "inactive"}
{"molecule": "COc1ccc(-c2cc(=O)c3c(O)cc(O[C@@H]4O[C@H](CO[C@@H]5O[C@@H](C)[C@H](O)[C@@H](O)[C@H]5O)[C@@H](O)[C@H](O)[C@H]4O)cc3o2)cc1O", "outcome": "inactive"}
{"molecule": "CC1(C)S[C@@H]2[C@H](N=CN3CCCCCC3)C(=O)N2[C@H]1C(=O)O", "outcome": "inactive"}
{"molecule": "NC(=O)c1ccc([N+](=O)[O-])cc1Cl", "outcome": "inactive"}
{"molecule": "C[N+]1(C)CCCC(OC(=O)C(O)(c2ccccc2)c2ccccc2)C1", "note": "(stereo not given)", "outcome": "inactive"}
{"molecule": "CC(=O)OCC(COC(C)=O)OC(C)=O", "outcome": "inactive"}
{"molecule": "C1CCN2C[C@@H]3C[C@@H](CN4CCCC[C@@H]34)[C@H]2C1", "outcome": "inactive"}
{"molecule": "Cc1onc(-c2ccccc2)c1-c1ccc(S(N)(=O)=O)cc1", "outcome": "inactive"}
{"molecule": "Cc1cc(-n2nc3ccc(Cl)cc3n2)c(O)c(C(C)(C)C)c1", "outcome": "inactive"}
{"molecule": "CN1C(=O)CC(c2ccccc2)C1=O", "note": "(stereo not given)", "outcome": "inactive"}
{"molecule": "CC(C)c1cc2c(cc1S(=O)(=O)O)[C@@]1(C)CCC[C@@](C)(C(=O)O)[C@@H]1CC2", "outcome": "inactive"}
{"molecule": "C[N+](C)(C)CC[N+]1(C)Cc2c(Cl)c(Cl)c(Cl)c(Cl)c2C1", "outcome": "inactive"}
{"molecule": "O=C(O)c1ccc[n+]([O-])c1", "outcome": "inactive"}
{"molecule": "CC1CCc2cc(F)cc3c(=O)c(C(=O)O)cn1c23", "note": "(stereo not given)", "outcome": "inactive"}
{"molecule": "Cc1cc(C)nc(NS(=O)(=O)c2ccc(N)cc2)n1", "outcome": "inactive"}
{"molecule": "Cc1ncc(CO)c(CN)c1O", "outcome": "inactive"}
{"molecule": "COc1ccc(C(=O)N2CCN(CC(=O)N3CCOCC3)CC2)cc1", "outcome": "inactive"}
{"molecule": "O=C(O)CCC(=O)O", "outcome": "inactive"}
{"molecule": "CCN(CC)C(=O)c1cccc(C)c1", "outcome": "inactive"}
{"molecule": "O=C1c2cccc(O)c2C(=O)c2c(O)cccc21", "outcome": "inactive"}
{"molecule": "CC(=O)Nc1ccccc1", "outcome": "inactive"}
{"molecule": "CCCCCCCCCCCCCCCCN", "outcome": "inactive"}
{"molecule": "C[C@]1(Cn2ccnn2)[C@H](C(=O)O)N2C(=O)C[C@H]2S1(=O)=O", "outcome": "inactive"}
{"molecule": "CC(=O)Oc1cccc(C)c1", "outcome": "inactive"}
{"molecule": "O=C1CC[C@@H](C(=O)O)N1", "outcome": "inactive"}
{"molecule": "CCN(CC)CCc1nc(-c2ccccc2)no1", "outcome": "inactive"}
{"molecule": "CC(C)(C)NCC(O)COc1cccc2c1CCC(=O)N2", "note": "(stereo not given)", "outcome": "inactive"}
{"molecule": "Cc1c(C(=O)NCCO)[n+](=O)c2ccccc2n1[O-]", "outcome": "inactive"}
{"molecule": "NCc1ccc(S(N)(=O)=O)cc1", "outcome": "inactive"}
{"molecule": "O=C(O)c1ccccc1C(=O)Nc1ccc(S(=O)(=O)Nc2nccs2)cc1", "outcome": "inactive"}
{"molecule": "C=CCOc1ccccc1OCC(O)CNC(C)C", "note": "(stereo not given)", "outcome": "inactive"}
{"molecule": "Cc1cc(O)cc(C)c1Cl", "outcome": "inactive"}
{"molecule": "Cn1cc(C(=O)[C@@H]2CCc3nc[nH]c3C2)c2ccccc21", "outcome": "inactive"}
{"molecule": "COc1ccc(NS(=O)(=O)c2ccc(N)cc2)nn1", "outcome": "inactive"}
{"molecule": "Cc1c(I)c(=O)n(-c2ccccc2)n1C", "outcome": "inactive"}
{"molecule": "CC(=O)N1C[C@H](O)C[C@H]1C(=O)O", "outcome": "inactive"}
{"molecule": "Cc1cc(OI)c(C(C)C)cc1-c1cc(C(C)C)c(OI)cc1C", "outcome": "inactive"}
{"molecule": "OC[C@@H](O)[C@@H](O)[C@H](O)[C@H](O)CO", "outcome": "inactive"}
{"molecule": "Cn1c([N+](=O)[O-])cnc1COC(N)=O", "outcome": "inactive"}
